Compounds with a hit are over-represented: about 6.5% of the library has one in this group of screens.
Vaccinia mCherry: qHTS for Stage-Specific Inhibitors of Vaccinia Orthopoxvirus: mCherry Reporter Primary qHTS; Vaccinia virus mCherry reporter infection, fluorescence; Potency, µM (highest dose often 36.5 µM), for the others: at the top dose activity change, negative = inhibition, most hits filed as inhibitors; 0.63% of 310,000 active; calls by dose curve; tested in A549 cells; further: potency means the concentration at half of the fitted maximal effect; nearly all actives have a fitted effect of over 35% in size
Vaccinia Venus: qHTS for Stage-Specific Inhibitors of Vaccinia Orthopoxvirus: Venus Reporter Primary qHTS; Vaccinia virus Venus reporter expression, fluorescence; Potency, µM (top dose mostly 36.5 µM), for the others: at the highest dose activity change, negative = inhibition, actives largely listed as inhibitors; 0.46% of 330,000 active; calls by dose curve; tested in A549 cells; further: potency means the concentration at half of the fitted maximal effect; nearly all actives have a fitted effect of over 30% in size
MARV entry inh: qHTS for inhibitors of binding or entry into cells for Marburg Virus; Marburg virus pseudotyped entry inhibition, cell reporter; Potency, µM (top dose mostly 37.8 µM), for inactives: at the top dose activity change, negative = inhibition, hits mostly inhibitors; 1.8% of 300,000 active; calls by dose curve; tested in HEK293 cells; further: potency means the concentration at half of the fitted maximal effect
LASV entry inh: qHTS for Inhibitors of binding or entry into cells for Lassa Virus. Lassa virus pseudotype entry inhibition, cell reporter. Potency, µM (highest dose often 37.9 µM), without a hit: at the highest dose activity change, negative = inhibition, actives largely listed as inhibitors. 1.2% of 300,000 active; calls by dose curve; tested in HEK293 cells; further: potency means the concentration at half of the fitted maximal effect; nearly all actives have a fitted effect of over 50% in size
FMDV inh: High Throughput Screening for Foot and Mouth Disease Virus Antivirals; FMDV antiviral cell-based qHTS; Potency, µM (titrated, usually from 57.9 µM), for the others: at the highest dose activity change, negative = inhibition, most hits filed as inhibitors; 1.2% of 410,000 active; AID 1159524, 2015; calls by dose curve; tested in HEK293T cells; further: read-out not given here; potency means the concentration at half of the fitted maximal effect; nearly all actives have a fitted effect of over 45% in size
HCMV inh: qHTS Assay for inhibitors of the human cytomegalovirus (HCMV) | HFF cells, HCMV-luciferase reporter, 72 h; hits give low values | activity change, negative = inhibition, % at 57.5 µM | 4.5% of 410,000 active | AID 1259415, 2018; in the data active means activity change below about -60%; inconclusive means no clear call, values can overlap the other calls; inactive means above about -39%
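Cell-based, HFFs, 1000 cells/well, 16 h 37C; cpds in DMSO + HCMV-luc, MOI 1 PFU/cell; 72 h 37C; OneGlo luminescence after 5 min RT; norm. to buffer vs Salinomycin 10uM.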
An asterisk follows results filed as active; i = inactive; ? = inconclusive; · = not tested or not shown; ! = not confirmed by another sample; [ ] = dose if it differs, or a comment. On the % scale 0 is the no-effect control and ±100 the full control effect.

SMILES	Vaccinia mCherry	Vaccinia Venus	MARV entry inh	LASV entry inh	FMDV inh	HCMV inh
Cc1cc(C)c(CN2CCN(C(=O)Cn3cnc4c(OCc5ccccc5)ncnc43)CC2)c(C)c1	?	?	·	·	?	-64*
O=C(NCc1ccccc1)c1ccc2c(c1)nc1n2CCOC1	-17%	-13%	·	27%[46.1 µM]	7%	4
C/C(=N/NC(=O)c1cc(C2CC2)[nH]n1)c1cccs1	-4%	-17%	10µM*	2.6µM*	-74%	-34
CCCCNc1c(-c2ccc(-c3ccc(C(C)=O)cc3)c(OC)c2)nc2cc(C)ccn12	?	?	·	·	?	-93*
COc1cc(-c2noc(C)c2/C=C/c2ccc(N)cc2)cc(OC)c1OC	?	?	·	·	-3%	-83*
Cc1ccc(-n2[nH]c(C)c(/C=N/c3ccccn3)c2=O)cc1	i	-17%	1%	9%	·	-1
CC1(C)c2ccccc2-c2nc3ccccc3cc2C1O (stereo not given)	-27%	8%	-2%[46.1 µM]	2%[46.1 µM]	35%	8
CN(C)CCCN(C(=O)c1ccc2c(c1)OCCO2)c1nc2ccc(Cl)cc2s1	·	·	·	·	·	-10
O=C(Nc1ccccc1F)c1ccc([N+](=O)[O-])s1	-19%	?	?	?	24%	?
COC(=O)c1cc(NC(=O)c2ccc(Cn3cc(Cl)cn3)o2)cc(C(=O)OC)c1	-12%	-2%	?	-4%	?	-32
COc1ccc(CN2CCN(c3ncnc4scc(-c5ccc(F)cc5)c34)CC2)cc1	-15%	-17%	13µM*	?	?	21
COc1ccc(Cl)cc1NC(=O)C1CCCN(S(C)(=O)=O)C1 (stereo not given)	·	·	·	·	-8%	-30
CCOC(=O)C1=C(C)N(c2ccc(OC)cc2)C(=O)/C1=C\c1cccs1	·	·	-2%	-5%	?	-62*
CCc1cc(C(=O)NC2CCCc3c2cnn3-c2ccc(F)cc2F)no1 (stereo not given)	?	-28%	·	·	?	-71*
Cc1ccc(C(=O)NCCSc2ccccc2)cc1S(=O)(=O)Nc1ccccc1	·	·	23µM*	?	-6%	-9
Cc1cccc(OCCCn2c(=O)oc3ccc(C)cc32)c1	-14%	-2%	1%	10%	-8%	-80*
COC1=C[C@@H]2C3=C([C@@H]2C1=O)[C@@H](NC(C)=O)CCc1cc(OC)c(OC)c(OC)c13	-17%	-10%	·	·	0%	10
COc1ccc(C2NCCc3c2[nH]c2ccccc32)cc1COc1ccc(F)cc1 (stereo not given)	·	·	?	23µM*	?	-98*
Cc1c(Cc2ccc3c(c2)OCO3)sc(NC(=O)C2CC2)c1C(N)=O	?	?	7%[46.1 µM]	8.9µM*	?	0
CCN(CC)S(=O)(=O)c1cc(NC(=O)c2ccc(-n3cncn3)c([N+](=O)[O-])c2)ccc1C	-19%	?	?	?	13µM*	-84*
COc1ccc(S[C@]2(c3nc(C)no3)CC(=O)N(c3ccc(Cl)cc3)[C@@H]2c2ccc(OC)cc2)cc1	·	·	·	·	·	9
CC(=O)N1CCN(C2=NC(=O)/C(=C/c3ccc(OS(=O)(=O)c4ccccc4)cc3)S2)CC1	·	·	·	·	-15%	-70*
Cc1cnn(-c2cc(N/N=C/c3ccccc3Cl)ncn2)c1	-14%	-13%	9%	3%	-12%	-18
NC(Cc1ccc(O)c([N+](=O)[O-])c1)C(=O)O (stereo not given)	i	-6%	9%	-1%	-24%	-1
Cc1nnc(SCC(=O)NCc2cccc(F)c2)c2nn(-c3ccccc3)c(C)c12	-26%	-27%	·	?	?	-61*
SMILES	Vaccinia mCherry	Vaccinia Venus	MARV entry inh	LASV entry inh	FMDV inh	HCMV inh
O=C(Cn1cc(COc2ccc([N+](=O)[O-])cc2)nn1)c1ccc(O)cc1	·	·	·	5%[46.1 µM]	·	·
COC(=O)C(c1ccccc1)(c1cn(-c2ccccc2)c2ccccc12)C(Nc1ccccc1)c1ccccc1 (stereo not given)	·	·	·	·	·	-29
CCOc1ccc(NCc2cccn2-c2nnc(N3CCC(C(=O)NCc4cccc(OC)c4)CC3)s2)cc1	-25%	-27%	1%[46.1 µM]	·	?	-84*
COC(=O)C1CCN(Cc2ccc3c(c2)CN(C(=O)c2cc(C)oc2C)CCO3)CC1	-6%	1%	·	·	-7%	·
Nc1c(Cl)ncnc1NCCc1ccc(O)cc1	?	-15%	·	·	-25%	-70*
CN(CC1CCCCC1)[C@H]1CC[C@@]23CCCN2C(=O)CCC[C@H]3[C@H]1Cc1ccccc1	·	·	·	·	·	-20
CCCn1c(SCC(=O)Nc2cccc(S(=O)(=O)NC3=NCCCCC3)c2)nc2ccccc2c1=O	-13%	-22%	?	-23%	32µM*	-30
CCCCNC(=O)C1(C)CCCCN1C(=O)C1(c2ccc(Cl)cc2)CCCC1 (stereo not given)	·	·	·	·	·	-34
CSc1ccccc1C(=O)NCC1Cc2cccc(-c3ncccc3C)c2O1 (stereo not given)	i	-16%	·	·	-5%	·
O=C1CCCC=C1C(O)COCc1ccccc1 (stereo not given)	·	·	3%[14.2 µM]	·	·	·
COc1ccc([C@H]2NC(=O)C[C@H]2C(=O)N2CCOCC2)cc1	·	·	·	·	·	-15
FC(F)(F)c1nc2ccccc2n2c(-c3ccc(Cl)cc3)nnc12	·	?	?	?	?	-106*
CCc1cc(=O)n2[nH]c(C)c(-c3ccccc3OC)c2n1	-4%	-7%	·	·	-16%	4
O=C(CSc1ccccc1)N1CCc2c([nH]c3ccccc23)C1c1ccc(F)cc1 (stereo not given)	i	-23%	·	?	4%	-31
COC(=O)c1ccc(CN2C(=O)[C@@]3(CC(C)=CC[C@@H](COc4ccccc4)O3)c3ccccc32)cc1	·	·	9%[14.2 µM]	·	·	·
O=C(NC(NNc1ccc([N+](=O)[O-])cc1)(C(F)(F)F)C(F)(F)F)c1ccccc1Cl	·	·	24%	5%	?	6
COc1cc(CCCN2CCNC[C@@H]2c2ccccc2)cc(OC)c1OC	-6%	-25%	·	·	5%	-72*
CCOc1ccccc1CNC(=O)CCCn1ncn2c(cc3occc32)c1=O	-19%	-16%	6%[46.1 µM]	-1%[46.1 µM]	-12%	16
CCCOC(=O)c1ccc(Oc2c(-c3ccc(OC)cc3O)n[nH]c2C)cc1	i[1.46 µM]	?	-16%	11µM*	-1%	31
Cc1ccn(CCC(=O)N2CCOc3ccc(C(O)C4CCCCC4)cc3C2)n1 (stereo not given)	-13%	-5%	·	·	-8%	·
CCC(=O)N1CCc2cc(S(=O)(=O)CCC(=O)N3CCN(c4ccc(Cl)cc4)CC3)ccc21	-5%[7.34 µM]	-28%[7.34 µM]	?	-8%[46.1 µM]	?	-77*!
